This note sets out measurements from PubChem BioAssay (NCI).

Molecules are shown by their SMILES. The panel holds about 83,000 compounds, 20% with a hit somewhere; the sample as a whole holds those more often.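 For each line, cells grew in 96-well plates with the test compound present at a single concentration for 48 hours.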 Activity calls are given as the source filed them. Rule for the calls: active = growth percent below 10; inactive = the rest.

The assay concerns MDA-MB-468 breast. The assay is described as follows: NCI-60 one-dose screen, 48 h (100 = growth as untreated, 0 = no growth, -100 = all killed). The following applies: 10 µM unless noted.
With `CCCCCCCCCCCCCCCC1=NC(C)(C)CN1C(C)C`, the growth was -58.8% (active).

Consider `CSc1nc(=O)n(Cc2ccc(Cl)cc2)c(=O)[nH]1`, for which the growth was 121% (inactive).

Turning to `CC(=O)[C@H]1CC[C@]2(C)[C@@H]1CC[C@@H]1[C@@]3(C)CC(CCC#N)(CCC#N)C(=O)C(C)(C)[C@@H]3CC[C@]12C`, the growth is 99.7% (inactive).

`CCN(CC)CCNc1ncnc2c1cnn2-c1ccc(Cl)cc1`: the growth is 57.6% (inactive).

Take `COc1ccc2c(c1)nnn1c3ncccc3c(N=O)c21`: the growth is -87.8% (active).

`COc1cc(-c2nn(C(=O)NS(=O)(=O)c3ccccc3)cc2-c2ccncc2)ccc1Cl`: the growth is 68% (inactive).

For `Clc1ccc(Nc2nnc(CNc3ccccc3)c3ccccc23)cc1`, the growth is -16.4% (active).

As for `Fc1ccccc1-c1nc(-c2nc3cc(Cl)c(Cl)cc3[nH]2)c2ccccn12`, the growth is 63.1% (inactive).

For the compound `O=S(=O)(Nc1cc(Br)c(O)c2ccccc12)c1ccc(F)cc1`, the growth was -48.5% (active).

In the case of `CCOC(=O)C1CCCN1C(=O)C1(NC(C)=O)CCCC1` (stereo not given), the growth is 98.9% (inactive).

`CCCCCc1c(C)[nH]c(/C=C2\N=C(c3ccc[nH]3)C=C2Oc2ccc(OC)cc2)c1C`: the growth is -54.8% [100 µM] (active).

Turning to `Cc1ccccc1OC(=O)c1cccc(Cl)c1`, the growth is 107% (inactive).

Turning to `COC(=O)c1ccc(C(=O)Nc2ccccc2N)cc1`, the growth was 44% (inactive).

For `Cc1c2c(c(C)c3c1oc1cc(O)ccc13)C(=O)N(CCN1CCCCC1)C2=O`, the growth is 100% (inactive).

Take `CN(C)CCNC(=O)c1cccn2c(=O)c3cc4ccccc4cc3nc12`: the growth is -43.6% (active).

Regarding `CCOC(=O)c1cc(C(=O)c2ccc(F)cc2F)n2ccccc12`, the growth was 102% (inactive).

As for `COc1ccc(-c2cc(-c3ccc(N(C)C)cc3)nc(NC(=O)c3ccncc3)n2)cc1`, the growth is 75.5% (inactive).

In the case of `Cc1ccc(-n2c(C)nn3c(=O)c4c5c(sc4nc23)CN(C)CC5)cc1`, the growth was 102% (inactive).

Turning to `O=C(CCl)NNc1nccc(Nc2ccc(S(=O)(=O)Nc3ccncc3)cc2)n1`, the growth is 31.5% (inactive).

Consider `CCOC(=O)c1nc2c3ccccc3cnn2c1C(=O)c1ccc(OC)cc1`, for which the growth was 105% (inactive).

With `CCN1C(=O)N(CC)C2C1NN=c1s/c(=C\c3ccc(C(F)(F)F)cc3)c(=O)n12` (stereo not given), the growth was 9.87% (active).

In the case of `CNC(C)=O`, the growth was 102% (inactive).

With `O=S(=O)(NCCO)c1ccc(OCCOc2ccc(S(=O)(=O)NCCO)cc2)cc1`, the growth is 95.3% (inactive).

As to `CCCCCCCCCCCCCCCCOc1ccc(C)cc1`, the growth is 106% (inactive).

In the case of `COc1cc(-c2cc(/C=C3\CCCCC3=O)[nH]n2)cc(OC)c1OC`, the growth is 85.2% (inactive).

For `COC(=O)c1c(C)nc(C)c2c1C(=O)C(Br)=C(NCc1ccccc1)C2=O`, the growth was -21.3% (active).

Turning to `O=C1N/C(=N/O)S/C1=C/c1cn(-c2ccccc2)nc1-c1ccccc1`, the growth was 84.6% (inactive).

Take `O=[N+]([O-])c1ccc(-c2nnc(SCc3ccc(O)c4ncccc34)n2-c2ccccc2)cc1`: the growth is 19.9% (inactive).

Consider `CSc1ccc(/C(=N/N=C(N)N)c2ccccc2)cc1`, for which the growth is 44.8% (inactive).

In the case of `CN1C(=O)N(C)C2C1NN=c1s/c(=C\c3ccc([N+](=O)[O-])cc3)c(=O)n12` (stereo not given), the growth was 53.4% (inactive).

As to `COc1cc2c(cc1-c1c(C)noc1C)ncc1nc(-c3ccccn3)n([C@H](C)COC(F)F)c12`, the growth was 46.5% (inactive).

For `COc1ccc(NC(=O)CSc2nc3ccccc3c(=O)n2CCc2ccccc2)cc1`, the growth was 87.7% (inactive).

Consider `N#CC1CCc2c(c(-c3cn[nH]c3C(F)(F)F)nc3c(F)cc4[nH]ncc4c23)C1` (stereo not given), for which the growth was -6.53% (active).

`O=C(O)COc1ccc(OCC(=O)O)cc1`: the growth was 2.23% (active).

For `O=[N+]([O-])c1ccc2c(N=Nc3ccc4ccccc4c3O)c(O)cc(S(=O)(=O)O)c2c1`, the growth was 106% (inactive).

Regarding `COc1ccc(-c2nnc(SCC(=O)Nc3ccc(C(=O)/C=C/c4cc(OC)c(OC)c(OC)c4)cc3)n2-c2ccccc2)cc1OC`, the growth is -14.2% [100 µM] (active).

As to `COC(=O)[C@]1(C)CCC[C@]2(C)[C@H]3C[C@H]4C(C(C)C)=C[C@]3(CC[C@H]21)[C@H]1[C@@H]4[C@@H](OCCC#N)CC[C@@H]1OCCC#N`, the growth is -6.32% (active).

With `CCCOC(=O)N[C@H]1CCc2c(Cl)c(OC)c(OC)c(OC)c2-c2ccc(SC)c(=O)cc21`, the growth was -18.6% (active).

As for `CC[N+](CC)(CCOCCOCC[N+](CC)(CC)Cc1ccc([N+](=O)[O-])cc1)Cc1ccc([N+](=O)[O-])cc1`, the growth is 97.9% (inactive).

In the case of `O=C1[C@@H]2Cc3c([nH]c4ccccc34)[C@H](c3c(Cl)cccc3Cl)N2C(=O)CN1C1CCN(Cc2c(F)cccc2F)CC1`, the growth is 102% (inactive).
